From PubChem BioAssay (Tox21)
Results filed as inconclusive are left out. The source made the active and inactive calls. Calls follow the shape of the dose curve; as a rule, active = well fitted curve in the direction sought with a large enough effect in the repeat runs; inconclusive = weak or mixed curves; inactive = no such curve, though single readings can be large; an effect the other way counts as inactive or inconclusive.

What was measured:
[1] = A CellTox Green Cytotoxicity Assay to monitor cytotoxicity in HepG2 cells - 16 hour (AID 1224876); also: nearly all actives have a fitted effect of over 45% in size
In short: (§1)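 HepG2 cells were seeded together with the CellTox Green dye at 600 cells/well, left 5 h at 37 C/5% CO2, then given compounds in DMSO. Fluorescence from dye bound to dead-cell DNA was read repeatedly over 40 h of treatment at 37 C.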

[2] = qHTS RealTime-Glo MT Cell Viability Assay in HepG2 cells - 32 hour (AID 1224877); also: nearly all actives have a fitted effect of over 55% in size
In short: (§2)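 HepG2 suspension premixed with RealTime-Glo reagents is plated at 600 cells per well and left 5 h at 37 C/5% CO2. Compounds in DMSO then go in, and bioluminescence reflecting viable cell number is recorded over 40 h.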

[3] = A CellTox Green Cytotoxicity Assay to monitor cytotoxicity in HepG2 cells - 24 hour (AID 1224878); also: nearly all actives have a fitted effect of over 45% in size
In short: as §1

[4] = A CellTox Green Cytotoxicity Assay to monitor cytotoxicity in HepG2 cells - 40 hour (AID 1224879); also: nearly all actives have a fitted effect of over 40% in size
In short: as §1

[5] = qHTS RealTime-Glo MT Cell Viability Assay in HEK293 cells - 0 hour (AID 1224880); also: top concentration of the series differs between compounds; nearly all actives have a fitted effect of over 45% in size
In short: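 HEK293 cells mixed with RealTime-Glo reagents (NanoLuc plus cell-permeant prosubstrate) at 600 cells/well, preincubated 5 h at 37 C/5% CO2, then given 23 nL compound in DMSO. Nonlytic luminescence from viable cells was read at 0, 8, 16, 24, 32 and 40 h.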

[6] = A CellTox Green Cytotoxicity Assay to monitor cytotoxicity in HEK293 cells - 32 hour (AID 1224881); also: nearly all actives have a fitted effect of over 40% in size
In short: (§3)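 HEK293 cells premixed with CellTox Green dye were seeded at 600 cells/well and left 5 h at 37 C/5% CO2 before pin transfer of 23 nL compound in DMSO. Fluorescence from dye bound to dead-cell DNA was read during 40 h treatment.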

[7] = A CellTox Green Cytotoxicity Assay to monitor cytotoxicity in HepG2 cells - 0 hour (AID 1224882); also: nearly all actives have a fitted effect of over 35% in size
In short: as §1

[8] = A CellTox Green Cytotoxicity Assay to monitor cytotoxicity in HepG2 cells - 32 hour (AID 1224883); also: nearly all actives have a fitted effect of over 50% in size
In short: as §1

[9] = A CellTox Green Cytotoxicity Assay to monitor cytotoxicity in HEK293 cells - 8 hour (AID 1224884); also: nearly all actives have a fitted effect of over 35% in size
In short: as §3

[10] = qHTS RealTime-Glo MT Cell Viability Assay in HepG2 cells - 16 hour (AID 1224885); also: nearly all actives have a fitted effect of over 50% in size
In short: as §2
% is scaled to controls: 0 for no effect and ±100 for the full control effect.

C1=CCC(c2ccccc2)CC1 (stereo not given)
inactive: Potency [1] | outcome [2] | Potency [3] | Potency [4] | outcome [5] | Potency [6] | Potency [7] | Potency [8]

CCCCCCCCC(=O)OCC
inactive: Potency [1] | outcome [2] | Potency [3] | Potency [4] | outcome [5] | Potency [6] | Potency [7] | Potency [8] | Potency [9]

CCCCCCCCCOCC1CO1 (stereo not given)
inactive: Potency [1] | outcome [2] | Potency [3] | Potency [4] | outcome [5] | Potency [6] | Potency [7] | Potency [8] | Potency [9] | outcome [10]

CC1=CC[C@H](CC=O)C1(C)C
inactive: Potency [1] | outcome [2] | Potency [3] | Potency [4] | outcome [5] | Potency [6] | Potency [7] | Potency [8] | Potency [9]

Cc1nc2n(c(=O)c1CCN1CCC(C(=O)c3ccc(F)cc3)CC1)CCS2
inactive: Potency [1] | outcome [2] | Potency [3] | Potency [4] | outcome [5] | Potency [6] | Potency [7] | Potency [8] | Potency [9]

CN[C@@H]1[C@@H](O)[C@@H](O[C@@H]2[C@H](O)[C@H](O[C@H]3OC(CN)=CC[C@H]3N)[C@@H](N)C[C@H]2N)OCC1(C)O (stereo not given in full)
inactive: Potency [1] | outcome [2] | Potency [3] | Potency [4] | outcome [5] | Potency [6] | Potency [7] | Potency [8] | Potency [9]

CC(=O)/C=C/c1ccco1
inactive: Potency [1] | outcome [2] | Potency [3] | Potency [4] | outcome [5] | Potency [6] | Potency [7] | Potency [8] | Potency [9]

CC(C)SCc1ccco1
inactive: Potency [1] | outcome [2] | Potency [3] | Potency [4] | outcome [5] | Potency [6] | Potency [7] | Potency [8] | Potency [9]

CCOC(=O)OCC/C(SC(=O)OCC)=C(\C)N(C=O)Cc1cnc(C)nc1N
inactive: Potency [1] | outcome [2] | Potency [3] | Potency [4] | outcome [5] | Potency [6] | Potency [7] | Potency [8] | Potency [9] | outcome [10]

CCOC(=O)CCCCCCCCC(=O)OCC
inactive: Potency [1] | outcome [2] | Potency [3] | Potency [4] | outcome [5] | Potency [6] | Potency [7] | Potency [8] | Potency [9]

COC(OC)C(C)c1ccccc1 (stereo not given)
inactive: Potency [1] | outcome [2] | Potency [3] | Potency [4] | outcome [5] | Potency [6] | Potency [7] | Potency [8] | Potency [9] | outcome [10]

Cc1cccc(Nc2ccncc2S(=O)(=O)NC(=O)NC(C)C)c1
inactive: Potency [1] | outcome [2] | Potency [3] | Potency [4] | outcome [5] | Potency [6] | Potency [7] | Potency [8] | Potency [9] | outcome [10]

C[C@H](CCC(=O)O)[C@H]1CC[C@H]2[C@@H]3[C@H](O)C[C@@H]4C[C@H](O)CC[C@]4(C)[C@H]3C[C@H](O)[C@]12C
inactive: Potency [1] | outcome [2] | Potency [3] | Potency [4] | outcome [5] | Potency [6] | Potency [7] | Potency [8] | Potency [9] | outcome [10]

CC(C)CCCC(C)CC=O (stereo not given)
inactive: Potency [1] | outcome [2] | Potency [3] | Potency [4] | outcome [5] | Potency [6] | Potency [7] | Potency [8] | Potency [9]

O=c1[nH]c(=O)c2[nH]c(=O)[nH]c2[nH]1
inactive: cytotoxicity increase [1] -0.724% [at 6.97 µM] | activity change, negative = cytotoxic [2] 0.932% [at 6.97 µM] | cytotoxicity [3] -0.222% [at 6.97 µM] | cytotoxicity increase [4] 1.9% [at 6.97 µM] | activity change, negative = cytotoxicity [5] 1.84% [at 6.97 µM] | cytotoxicity increase [6] -13.1% [at 6.97 µM] | cytotoxicity [7] -5.08% [at 6.97 µM] | cytotoxicity increase [8] -0.415% [at 6.97 µM] | cytotoxicity increase [9] -15.5% [at 6.97 µM] | activity change, negative = cytotoxic [10] 0.919% [at 6.97 µM]

C[Si]1(C)N[Si](C)(C)N[Si](C)(C)N1
inactive: Potency [1] | outcome [2] | Potency [3] | Potency [4] | outcome [5] | Potency [6] | Potency [7] | Potency [8] | Potency [9] | outcome [10]

O=[Si]=O
inactive: Potency [1] | outcome [2] | Potency [3] | Potency [4] | outcome [5] | Potency [6] | Potency [7] | Potency [8] | Potency [9] | outcome [10]

Nc1ccc(/C=C/c2ccc(N)cc2S(=O)(=O)O)c(S(=O)(=O)O)c1
inactive: cytotoxicity increase [1] -10.5% [at 0.29 µM] | activity change, negative = cytotoxic [2] -0.0646% [at 0.29 µM] | cytotoxicity [3] -13.6% [at 0.29 µM] | cytotoxicity increase [4] -16.8% [at 0.29 µM] | activity change, negative = cytotoxicity [5] 3.48% [at 0.29 µM] | cytotoxicity increase [6] -0.592% [at 0.29 µM] | cytotoxicity [7] 1.07% [at 0.29 µM] | cytotoxicity increase [8] -15.7% [at 0.29 µM] | cytotoxicity increase [9] 0.921% [at 0.29 µM] | activity change, negative = cytotoxic [10] 4.55% [at 0.29 µM]

Cc1c(C(C)C)c(=O)n(-c2ccccc2)n1C
inactive: Potency [1] | outcome [2] | Potency [3] | Potency [4] | outcome [5] | Potency [6] | Potency [7] | Potency [8] | Potency [9] | outcome [10]

CC(=O)N(CC(O)CO)c1c(I)c(C(=O)NCC(O)CO)c(I)c(C(=O)NCC(O)CO)c1I (stereo not given)
inactive: Potency [1] | outcome [2] | Potency [3] | Potency [4] | outcome [5] | Potency [6] | Potency [7] | Potency [8] | Potency [9] | outcome [10]

Cc1ccccc1C
inactive: Potency [1] | outcome [2] | Potency [3] | Potency [4] | outcome [5] | Potency [6] | Potency [7] | Potency [8] | Potency [9] | outcome [10]

CC1(N)CCC(C(C)(C)N)CC1 (stereo not given)
inactive: Potency [1] | outcome [2] | Potency [3] | Potency [4] | outcome [5] | Potency [6] | Potency [7] | Potency [8] | Potency [9] | outcome [10]

CC(C)c1ccccc1O
inactive: Potency [1] | outcome [2] | Potency [3] | Potency [4] | outcome [5] | Potency [6] | Potency [7] | Potency [8] | Potency [9] | outcome [10]
